Laboratory results: PubChem BioAssay (NCATS)
Inconclusive results are not listed. Where a call stands in place of a potency, no number is given. A number with no mark means an inactive call. Calls of active or inactive are those of the source. Calls follow the shape of the dose curve; as a rule, active = well fitted inhibition curve with a large enough effect; inconclusive = small, poorly fitted or top-dose-only effect; inactive = flat fitted curve, though single readings scatter.

Assays:
[1] = target: Glutathione peroxidase 1 (Homo sapiens) (UniProt P07203); experiment: Primary qHTS Assay for Inhibitors of Recombinant Selenoprotein Glutathione Peroxidase 1 (GPX1) (AID 1845191); also: nearly all actives have a fitted effect of over 65% in size
Method in brief: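 GPX1 10 nM, GR 100 nM, GSH 1 mM, NADPH 0.5 mM, CHP 0.5 mM (final). 30-min cpd preincubation, RT. Ex340/Em450 read t=0, t=15 min.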

[2] = target: Phospholipid hydroperoxide glutathione peroxidase GPX4 (Homo sapiens) (UniProt P36969); experiment: Primary qHTS Assay for Inhibitors of Recombinant Selenoprotein Glutathione Peroxidase 4 (GPX4) (AID 1845192); also: nearly all actives have a fitted effect of over 65% in size
Method in brief: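 qHTS, GR-coupled: GPX4 200 nM + cpd 30 min RT → GSH 1 mM, NADPH 0.5 mM, GR 100 nM → CHP 0.5 mM start; fluor 340/450 at t0 and t15 min; no-enzyme wells as control.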

[3] = qHTS profiling for inhibitors of Plasmodium falciparum proliferation (AID 504749); also: nearly all actives have a fitted effect of over 60% in size; settings: P. falciparum in erythrocytes, SYBR Green DNA, 72 h
Method in brief: (§1)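 Fluorescence of SYBR Green-bound parasite DNA, read at 485/535 nm, served as the growth measure. Infected erythrocytes were cultured with compound 72 h; artemisinin (0.29 uM) and DMSO wells defined the normalization range.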

3D7 = experiment: as above; settings: P. falciparum in erythrocytes, SYBR Green DNA, 72 h; series mostly up to 28.7 µM
Method in brief: as §1

7G8 = experiment: as above; settings: P. falciparum in erythrocytes, SYBR Green DNA, 72 h; series mostly up to 28.7 µM
Method in brief: as §1

[4] = at 28.7 µM (top of the series), parasite line A
[5] = at 28.7 µM (top of the series), parasite line B
Potency is read from the fitted curve at half-maximal effect.

Chain of Glutathione peroxidase 1 (Homo sapiens) (P07203 whole entry, looked up): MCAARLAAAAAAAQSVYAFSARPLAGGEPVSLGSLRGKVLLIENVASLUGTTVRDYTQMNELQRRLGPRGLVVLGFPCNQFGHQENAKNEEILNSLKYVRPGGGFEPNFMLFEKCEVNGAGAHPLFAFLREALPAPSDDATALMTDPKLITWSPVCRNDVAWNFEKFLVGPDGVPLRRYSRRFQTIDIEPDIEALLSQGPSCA
Chain of Phospholipid hydroperoxide glutathione peroxidase GPX4 (Homo sapiens) (P36969 whole entry, looked up): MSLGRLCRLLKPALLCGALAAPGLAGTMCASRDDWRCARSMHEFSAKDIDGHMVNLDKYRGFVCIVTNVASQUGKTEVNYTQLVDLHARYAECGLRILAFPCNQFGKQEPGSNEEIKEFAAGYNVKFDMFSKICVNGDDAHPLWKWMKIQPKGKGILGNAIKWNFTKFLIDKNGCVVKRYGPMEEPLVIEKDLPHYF

SMILES | Potency [1] | Potency [2] | activity, negative = inhibition [3, 4] | activity, negative = inhibition [3, 5] | Potency (3D7) | Potency (7G8) | Potency ([3]; parasite line A) | Potency ([3]; parasite line B) | activity, negative = inhibition ([3]; at 12.8 µM (top of the series), parasite line A) | activity, negative = inhibition ([3]; at 12.8 µM (top of the series), parasite line B)
NC(=S)NS(=O)(=O)c1ccc(N)cc1 | inactive | inactive | -3.33% | -5.51% | inactive | inactive |  |  |  | 
CC1=CC(=C(c2ccc(N)cc2)c2ccc(N)cc2)C=CC1=N | inactive | inactive |  |  | 0.891 µM (active) | 5.01 µM (active) | 1.41 µM (active) | 1.26 µM (active) |  | 
FCOC(C(F)(F)F)C(F)(F)F | inactive | inactive | 11.2% | -2.57% | inactive | inactive |  |  |  | 
CCOC(=O)c1c[nH]c2cc(OCC(C)C)c(OCC(C)C)cc2c1=O | inactive | inactive |  |  | 0.126 µM (active) | 0.0708 µM (active) | 0.0398 µM (active) | 0.0562 µM (active) |  | 
COc1ccc2c(c1)OC(C)(C)C(c1ccccc1)C2c1ccc(OCCN2CCCC2)cc1 (stereo not given) | inactive | inactive |  |  | 3.16 µM (active) | 2.82 µM (active) | 2.24 µM (active) | 3.98 µM (active) |  | 
CNC(=O)C[C@@H](N)C(=O)N[C@@H](C(=O)N[C@@H]1C(=O)N2[C@@H]1SC(C)(C)[C@@H]2C(=O)O)c1ccc(O)cc1 | inactive | inactive | 11.3% | 15.8% | inactive | inactive |  |  |  | 
CCCCC[C@H](O)/C=C/[C@@H]1[C@H]2C/C(=C/CCCC(=O)O)O[C@H]2C[C@H]1O | inactive | inactive | -0.331% | 0.715% | inactive | inactive |  |  |  | 
c1ccc2ccccc2c1 | inactive | inactive | 8.79% | 4.51% | inactive | inactive |  |  |  | 
CC(C)CCCC(C)NC(C)C (stereo not given) | inactive | inactive | -16.1% | -1.21% | inactive | inactive |  |  |  | 
CN1C(=O)C[C@@H](C(=O)N[C@@H](Cc2cnc[nH]2)C(=O)N2CCC[C@H]2C(N)=O)NC1=O | inactive | inactive | 13.6% | -7.4% | inactive | inactive |  |  |  | 
Cc1cc(-c2ccc(N=Nc3ccc4c(S(=O)(=O)O)cc(S(=O)(=O)O)c(N)c4c3O)c(C)c2)ccc1N=Nc1ccc2c(S(=O)(=O)O)cc(S(=O)(=O)O)c(N)c2c1O | inactive | inactive | 3.16% | 5.39% | inactive | inactive |  |  |  | 
C(=C\c1ccncc1)/c1ccccc1 | inactive | inactive | -2.95% | -9.52% | inactive | 12.6 µM (active) |  |  |  | 
OC[C@H]1O[C@@](CO)(O[C@H]2O[C@H](CO)[C@@H](O)[C@H](O)[C@H]2O)[C@@H](O)[C@@H]1O | inactive | inactive | 11.2% | -0.203% | inactive | inactive |  |  |  | 
N=C(N)c1ccc(/C=C/c2ccc(C(=N)N)cc2O)cc1 | inactive | inactive |  |  |  | 3.98 µM (active) | 8.91 µM (active) | 10 µM (active) |  | 
Cc1cc(=O)c(C(=O)N[C@@H](C(=O)N[C@@H]2C(=O)N3C(C(=O)O)=C(CSc4nnnn4C)CS[C@H]23)c2ccc(O)cc2)c[nH]1 | 12.8 µM (active) |  | 5.19% | 9.95% | inactive | inactive |  |  |  | 
O=C(O)c1ccc(NC(=O)[C@H](Cc2ccc(O)cc2)NC(=O)c2ccccc2)cc1 | inactive | inactive | 3.76% | 5.17% | inactive | inactive |  |  |  | 
CCCCCCCCCCCCCCCCCCCCCC(=O)Nc1ccn([C@@H]2O[C@H](CO)[C@@H](O)[C@@H]2O)c(=O)n1 | inactive | inactive | 4.02% | 6.88% | inactive | inactive |  |  |  | 
CCCCCc1ccc(C)cc1O | inactive | inactive | -9.62% |  | inactive | 12.6 µM (active) |  |  |  | 
CC(CN(C)C)CN1c2ccccc2Sc2ccc(C(F)(F)F)cc21 (stereo not given) | inactive | inactive |  |  | inactive | 10 µM (active) | 11.2 µM (active) |  |  | 
CCCC(CCC)C(=O)OC1C[C@H]2CC[C@@H](C1)[N+]2(C)C (stereo not given in full) | inactive | inactive |  |  |  | 11.2 µM (active) | 5.62 µM (active) |  |  | 
Nc1ccc(N=Nc2ccccc2)c(N)n1 | inactive | inactive |  |  | inactive | inactive | 10 µM (active) |  |  | 
Cc1cc(-c2ccc(N=Nc3c(S(=O)(=O)O)cc4cc(S(=O)(=O)O)cc(N)c4c3O)c(C)c2)ccc1N=Nc1c(S(=O)(=O)O)cc2cc(S(=O)(=O)O)cc(N)c2c1O | inactive | inactive |  |  | inactive |  |  |  |  | 
CCCOc1cc(N)ccc1C(=O)OCCN(CC)CC | inactive | inactive |  |  | inactive | inactive |  |  | -3.32% | 4.44%
CC(C)(C)c1ccc2c(S(=O)(=O)O)c(C(C)(C)C)ccc2c1 | inactive | 12.6 µM (active) | 16.3% | 12.2% | inactive | inactive |  |  |  | 
N#Cc1ccc2c(c1)N(CCCN1CCC(O)CC1)c1ccccc1S2 | inactive | inactive | -11.2% | -26.8% | inactive | 12.6 µM (active) |  |  |  | 
O=C(Nc1ccc(O)cc1)c1ccccc1O | inactive | inactive | 12.3% |  | inactive |  |  |  |  | 
C=CCOc1ccc(CC(=O)O)cc1Cl | inactive | inactive | 8.56% | 1.68% | inactive | inactive |  |  |  | 
